Measurements from PubChem BioAssay (NCATS).
Results filed as inconclusive are left out. Active and inactive are the calls of the source. Calls come from the whole dose curve; as a rule, active = well fitted curve in the direction sought with a large enough effect; inconclusive = small, poorly fitted or top-dose-only effect, or another doubt; inactive = no such curve, though single readings can be large; an effect the other way counts as inactive or inconclusive.

Assays:
[1] = system: Zika virus NS2B-NS3 protease (linked construct); assay: Primary screen NINDS Rhodamine qHTS for Zika virus inhibitors (AID 1347160); note: nearly all actives have a fitted effect of over 55% in size; note: potency is the fitted concentration of half-maximal effect
Method in brief: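 Each compound, titrated, sat 15 min with 25 nM linked protease before 1.5 microM Rhodamine110 substrate went in. Fluorescence gain over the next 15 min, in pH 8.0 Tris with Tween 20, gave Hill-fitted curves.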

[2] = OV-KATE Cancer Cell Toxicity qHTS against the NCATS CANVASS Library (AID 1347345); note: potency is the fitted concentration of half-maximal effect
Method in brief: (§1)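 Following a 4 h pre-incubation of 1000 seeded cells, compounds were pinned in an 11-pnt dilution series and left for 72 h; viability then came from CellTiter-Glo.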

[3] = HPAF-II Cancer Cell Toxicity qHTS against the NCATS CANVASS Library (AID 1347346); note: nearly all actives have a fitted effect of over 55% in size; note: potency is the fitted concentration of half-maximal effect
Method in brief: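 First, HPAF-II cells are plated (1000 cells/well) and held 4 h at 37 degrees C. Next, compounds are pin-transferred as an 11-point series. After 72 h, CellTiter-Glo is added and luminescence measured.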

[4] = UWB1.289 Cancer Cell Toxicity qHTS against the NCATS CANVASS Library (AID 1347347); note: nearly all actives have a fitted effect of over 60% in size; note: potency is the fitted concentration of half-maximal effect
Method in brief: as §1

[5] = OV-SAHO Cancer Cell Toxicity qHTS against the NCATS CANVASS Library (AID 1347348); note: nearly all actives have a fitted effect of over 55% in size; note: potency is the fitted concentration of half-maximal effect
Method in brief: as §1

[6] = Panc-1005 Cancer Cell Toxicity qHTS against the NCATS CANVASS Library (AID 1347349); note: nearly all actives have a fitted effect of over 60% in size; note: potency is the fitted concentration of half-maximal effect
Method in brief: as §1

[7] = SW1088 Cancer Cell Toxicity qHTS against the NCATS CANVASS Library (AID 1347350); note: nearly all actives have a fitted effect of over 75% in size; note: potency is the fitted concentration of half-maximal effect
Method in brief: as §1

[8] = COV-362 Cancer Cell Toxicity qHTS against the NCATS CANVASS Library (AID 1347352); note: potency is the fitted concentration of half-maximal effect
Method in brief: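 First, 1000 cells go into each well and rest for 4 hours. Next, an 11-point dilution range is pinned in. Plates then incubate 72 hours before CellTiter-Glo addition and luminescence reading.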

[9] = HEK293 18hr Apoptosis Induction qHTS against the NCATS CANVASS Library (AID 1347357)
Method in brief: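 HEK293 cells (500/well, DMEM + 10% FBS) treated with an 11-point series for 18 h at 37 degrees C. Caspase-3/7 activity read by Caspase-Glo luminescence after 15 min at room temperature.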

[10] = HEK293 24hr Apoptosis Induction qHTS against the NCATS CANVASS Library (AID 1347359)
Method in brief: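 HEK293 cells, 500 per well, exposed to an 11-point compound series for 24 hours at 37 degrees C. Caspase 3/7 activity read by Caspase-Glo luminescence (DEVD substrate) after 15 min at room temperature.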

[11] = KB-3-1 Cancer Cell Toxicity qHTS against the NCATS CANVASS Library (AID 1347366); note: nearly all actives have a fitted effect of over 75% in size; note: potency is the fitted concentration of half-maximal effect
Method in brief: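 KB-3-1 cells (500/well) in DMEM with 10% FBS were exposed to compounds for 72 h at 37C. Viability was read by CellTiter-Glo luminescence.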

[12] = qHTS for ATAD5 Agonist screened against the NCATS CANVASS Library (AID 1347367);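 note: luciferase reporter driven by ATAD5 which rises upon DNA damage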
Method in brief: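 Luciferase reporter under ATAD5 control, stably integrated in HEK293T cells (2000/well). Compounds (11 points) incubated 16 h at 37C; viability read first by CellTiter-Fluor, then luminescence reporting ATAD5 activation. MMS positive control.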

[13] = J3T Cancer Cell Toxicity qHTS against the NCATS CANVASS Library (AID 1347371); note: potency is the fitted concentration of half-maximal effect
Method in brief: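 Luminescence from CellTiterGlo, reporting cellular ATP, serves as the viability measure after 72 hr compound treatment of J3T canine glioma cells seeded at 500 cells/well.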

[14] = biological target: Nuclear receptor subfamily 1 group I member 3 (Homo sapiens) (UniProt Q14994); assay: qHTS for Constitutive Androstane Receptor (CAR) Agonist screened against the NCATS CANVASS Library (AID 1347373);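 note: every well also contained 1.5 µM PK11195 alongside the test compound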
Method in brief: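 Cells were plated and allowed to attach for 4hr, then dosed with compound in an 11-point series alongside 1.5uM PK11195. After 24hr at 37C, viability was measured fluorometrically and CAR-driven CYP2B6 reporter luminescence was recorded.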

[15] = 10-beta competent E. coli microbial cell viability qHTS against the NCATS CANVASS Library (AID 1347376); note: series mostly up to about 46 µM
Method in brief: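 Bacterial suspension diluted to 0.2 OD was dosed with compounds, 11-point series, then held overnight at 37C. BacTiter-Glo reagent was added, and after 20 min at room temperature ATP-dependent luminescence was measured.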

[16] = qHTS for Inflammasome Signaling Inhibitors: IL-1-beta AlphaLISA screen against the NCATS CANVASS Library (AID 1347379);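 note: human THP-1 cells primed with LPS then triggered with ATP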;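 for Potency: secreted IL-1B measured as AlphaLISA emission at 615 nm; potency is the fitted concentration of half-maximal effect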
Method in brief: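 Secreted IL-1B from human THP-1 cells quantified by AlphaLISA 16 hr after compound addition (final up to 57.5 uM). A 1 hr compound pretreatment preceded inflammasome activation with 250 ng/mL LPS plus 1.25 mM ATP (final).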

[17] = Inflammasome Signaling qHTS Counterscreen: IL-1-beta AlphaLISA counterscreen against the NCATS CANVASS Library (AID 1347381);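 note: cell-free check with purified IL-1β in medium and no THP-1 cells; series mostly up to about 57 µM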
Method in brief: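 Purified IL-1-beta (4 pg/well) + compound, 11-pt conc. series; acceptor beads 6 ug/mL + biotin-Ab 0.6 nM final, 1 h RT; SA-donor 24 ug/ml final, 30 min dark RT; read ex 680/em 615.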

[18] = Vero-766 cells viability qHTS against the NCATS CANVASS Library: Counterscreen for Zika virus inhibition assay (AID 1347394); note: nearly all actives have a fitted effect of over 60% in size; note: potency is the fitted concentration of half-maximal effect
Method in brief: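 Vero 766 cells (1000/well), without Zika virus, were exposed to compounds for 72 h at 37C. Viability was measured by CellTiter Glo luminescence. Media-only wells served as 100% inhibition.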

[19] = Viability qHTS for inhibitors of the SERCaMP assay screened against the NCATS CANVASS Library (AID 1347400); note: nearly all actives have a fitted effect of over 70% in size; note: potency is the fitted concentration of half-maximal effect
Method in brief: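 Seed SH-SY5Y-GLuc SERCaMP MJH297 cells at 1000 per well, incubate 4 h, add compounds across an 11-point range, incubate 48 h at 37C, then add CellTiter-Glo and read luminescence.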

[20] = MCF7 Cancer Cell Toxicity qHTS against the NCATS CANVASS Library (AID 1347369); note: potency is the fitted concentration of half-maximal effect
Method in brief: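 MCF7 cells (500/well) were exposed 72 h at 37 °C to compounds in an 11-point series. Viability was read as ATP content by CellTiterGlo luminescence.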

Measured: Potency

Chain of Nuclear receptor subfamily 1 group I member 3 (Homo sapiens) (Q14994 whole entry, looked up): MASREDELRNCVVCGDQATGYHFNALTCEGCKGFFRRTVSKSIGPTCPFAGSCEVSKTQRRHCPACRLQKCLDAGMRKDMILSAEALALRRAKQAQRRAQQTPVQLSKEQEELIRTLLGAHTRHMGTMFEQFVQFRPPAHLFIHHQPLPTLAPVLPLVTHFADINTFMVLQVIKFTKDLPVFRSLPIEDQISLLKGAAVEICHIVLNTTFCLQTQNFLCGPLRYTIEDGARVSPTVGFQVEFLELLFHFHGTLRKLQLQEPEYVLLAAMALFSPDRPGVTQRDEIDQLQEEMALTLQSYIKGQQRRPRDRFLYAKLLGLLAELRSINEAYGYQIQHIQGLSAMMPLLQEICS

CCCCCCCCC[C@@H]1C[C@@H]2CC[C@H]3[C@@H](C(=O)OCCCCN=C(N)N)[C@@H](C)N=C(N1)N23
inactive: [1] | [9] | [10] | [12] | [14] | [15] | [17] | [18] | [19]
active: [2] 13 µM | [3] 14.7 µM | [4] 10.3 µM | [5] 9.2 µM | [6] 14.7 µM | [7] 13.1 µM | [8] 13 µM | [11] 0.578 µM | [13] 11.5 µM | [16] 21.2 µM

CCC[C@@H](C)/C=C(\C)[C@H](O)[C@H](C)/C=C/CC[C@@H](O)[C@H](C)[C@H](O)[C@H](C)[C@H](O)[C@H](C)[C@H]1O[C@H]([C@H](C)C(=O)O)CC[C@@H]1C
active: [1] 6.21 µM | [2] 3.75 µM | [3] 4.73 µM | [4] 6.66 µM | [5] 3.34 µM | [6] 4.21 µM | [7] 2.11 µM | [8] 5.94 µM | [11] 11.8 µM | [20] 16.5 µM | [18] 9.33 µM | [19] 27 µM
inactive: [9] | [10] | [12] | [13] | [14] | [15] | [17]

C=C(NC(=O)c1csc(-c2nc3c(cc2O)-c2nc(cs2)C(=O)NC(C(C)O)C(=O)N/C(=C(\C)O)c2nc(cs2)C(=O)NC2c4nc(cs4)C(=O)NC(COC(=O)c4c5c6c(cccc6n4O)COC(=O)[C@@H](OC4C[C@](C)(O)[C@H](N(C)C)[C@H](C)O4)C2OC5)c2nc-3cs2)n1)C(N)=O (some centres not stated)
active: [1] 4.4 µM
inactive: all other assays above

CC1=CC[C@@]2(C[C@@H]1O)[C@@H](C(=O)O)CC[C@H]2C(C)C
inactive: all assays above

O=C(O)CC1OC(=O)c2c(O)cccc21 (configuration not stated)
inactive: all assays above

COc1ccc2cc(NC(=O)C3=NO[C@H]4[C@H](O)C=C[C@@H](Cl)[C@@]4(O)C3)c(=O)oc2c1OC
active: [1] 49.3 µM
inactive: all other assays above

CC1(C)CCC[C@]2(C)[C@@H]1CC[C@@]13C[C@@H](CC[C@H]12)C(C)(O)C3 (some centres not stated)
active: [1] 44 µM
inactive: all other assays above

CC(=O)NC[C@@H]1O[C@H](CC/C=C(C)/C(C)=C/C=O)[C@H](C)C[C@H]1O
active: [1] 49.3 µM
not listed: [19]
inactive: all other assays above

C[C@H]1C[C@@H]([C@@H]2CC[C@]34O[C@H](CC[C@@]35C[C@H](C)C(=O)O5)CN24)OC1=O
inactive: all assays above

O=C(O)[C@@]12COC3(O)C1CCN1CC[C@H]3[C@@H]1c1c2[nH]c2ccccc12
inactive: all assays above
